Experimental data published in the supplement of paper PMC12819154, “High-throughput peptide-centric local stability assay extends protein–ligand identification to membrane proteins, tissues and bacteria” (Nature Structural & Molecular Biology, 2025).

compound: CN[C@@H]1C[C@H]2O[C@@](C)([C@@H]1OC)n1c3ccccc3c3c4c(c5c6ccccc6n2c5c31)C(=O)NC4 [staurosporine]; assay: log2 fold change of tryptic peptide abundance, ligand vs vehicle (limited proteolysis) (log2 ratio); higher = more trypsin-susceptible (destabilized); details: ligand concentration: 20 uM; sample: K562 cleared lysate; digestion: 4 min, 22 C (HT-PELSA RT4min, Orbitrap Astral)

UniProt Q00535, sequence (Q00535 whole entry, looked up): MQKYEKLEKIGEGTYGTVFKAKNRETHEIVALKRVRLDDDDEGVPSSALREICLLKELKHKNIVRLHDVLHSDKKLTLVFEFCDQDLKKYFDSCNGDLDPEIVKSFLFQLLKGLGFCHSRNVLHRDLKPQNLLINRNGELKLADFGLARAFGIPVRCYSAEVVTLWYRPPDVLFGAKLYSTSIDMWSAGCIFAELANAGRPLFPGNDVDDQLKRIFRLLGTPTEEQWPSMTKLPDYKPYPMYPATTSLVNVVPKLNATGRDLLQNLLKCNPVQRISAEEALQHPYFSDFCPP
UniProt Q99986, sequence (Q99986 whole entry): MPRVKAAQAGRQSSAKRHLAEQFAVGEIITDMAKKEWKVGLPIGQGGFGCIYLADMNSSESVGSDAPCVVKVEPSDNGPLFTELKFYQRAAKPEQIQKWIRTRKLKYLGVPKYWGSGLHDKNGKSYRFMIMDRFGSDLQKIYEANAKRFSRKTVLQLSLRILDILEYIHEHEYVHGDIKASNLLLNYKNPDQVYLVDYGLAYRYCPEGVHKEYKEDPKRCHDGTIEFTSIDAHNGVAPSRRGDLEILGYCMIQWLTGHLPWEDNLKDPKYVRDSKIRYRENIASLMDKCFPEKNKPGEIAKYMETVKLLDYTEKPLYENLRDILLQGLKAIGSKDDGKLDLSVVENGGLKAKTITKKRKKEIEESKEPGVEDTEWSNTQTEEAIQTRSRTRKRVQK
UniProt Q6ICG6, sequence (Q6ICG6 whole entry): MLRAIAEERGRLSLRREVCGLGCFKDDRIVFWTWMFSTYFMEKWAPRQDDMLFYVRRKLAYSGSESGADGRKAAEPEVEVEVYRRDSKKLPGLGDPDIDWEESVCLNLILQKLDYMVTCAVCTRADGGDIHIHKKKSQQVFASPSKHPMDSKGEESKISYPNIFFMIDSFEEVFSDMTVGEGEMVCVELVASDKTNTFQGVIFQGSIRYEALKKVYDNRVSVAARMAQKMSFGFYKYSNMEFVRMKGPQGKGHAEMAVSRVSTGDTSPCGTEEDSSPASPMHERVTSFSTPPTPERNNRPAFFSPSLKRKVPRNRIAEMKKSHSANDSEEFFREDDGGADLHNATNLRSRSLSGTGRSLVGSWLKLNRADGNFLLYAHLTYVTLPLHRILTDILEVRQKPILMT
UniProt Q12851, sequence (Q12851 whole entry): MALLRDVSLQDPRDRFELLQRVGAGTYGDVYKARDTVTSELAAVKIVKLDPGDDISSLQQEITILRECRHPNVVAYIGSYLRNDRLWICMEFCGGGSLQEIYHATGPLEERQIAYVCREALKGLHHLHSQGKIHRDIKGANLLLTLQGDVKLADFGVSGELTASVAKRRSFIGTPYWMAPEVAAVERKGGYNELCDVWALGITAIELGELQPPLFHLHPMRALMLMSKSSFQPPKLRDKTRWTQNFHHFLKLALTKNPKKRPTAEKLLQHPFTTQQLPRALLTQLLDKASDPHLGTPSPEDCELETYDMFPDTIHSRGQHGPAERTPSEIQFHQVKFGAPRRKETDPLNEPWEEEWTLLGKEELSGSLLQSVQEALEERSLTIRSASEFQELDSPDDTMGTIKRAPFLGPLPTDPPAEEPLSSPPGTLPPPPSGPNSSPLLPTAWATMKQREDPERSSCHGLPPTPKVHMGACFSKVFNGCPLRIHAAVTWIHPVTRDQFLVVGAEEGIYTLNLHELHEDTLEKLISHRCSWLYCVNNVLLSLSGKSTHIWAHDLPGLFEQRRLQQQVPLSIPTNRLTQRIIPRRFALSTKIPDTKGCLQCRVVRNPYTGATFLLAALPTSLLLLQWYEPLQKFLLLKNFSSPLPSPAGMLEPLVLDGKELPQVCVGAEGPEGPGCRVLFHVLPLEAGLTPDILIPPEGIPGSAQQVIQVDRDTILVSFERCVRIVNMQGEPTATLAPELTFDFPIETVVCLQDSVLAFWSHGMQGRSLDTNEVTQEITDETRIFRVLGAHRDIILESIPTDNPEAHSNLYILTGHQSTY
UniProt Q9NVS9, sequence (Q9NVS9 whole entry): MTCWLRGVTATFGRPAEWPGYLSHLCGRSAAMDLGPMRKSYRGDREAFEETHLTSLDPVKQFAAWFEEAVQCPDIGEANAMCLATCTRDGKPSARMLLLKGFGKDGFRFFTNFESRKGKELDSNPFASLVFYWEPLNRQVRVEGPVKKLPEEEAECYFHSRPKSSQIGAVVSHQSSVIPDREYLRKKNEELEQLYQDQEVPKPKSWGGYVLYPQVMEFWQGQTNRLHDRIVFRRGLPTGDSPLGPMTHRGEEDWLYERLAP
UniProt Q96BR1, sequence (Q96BR1 whole entry): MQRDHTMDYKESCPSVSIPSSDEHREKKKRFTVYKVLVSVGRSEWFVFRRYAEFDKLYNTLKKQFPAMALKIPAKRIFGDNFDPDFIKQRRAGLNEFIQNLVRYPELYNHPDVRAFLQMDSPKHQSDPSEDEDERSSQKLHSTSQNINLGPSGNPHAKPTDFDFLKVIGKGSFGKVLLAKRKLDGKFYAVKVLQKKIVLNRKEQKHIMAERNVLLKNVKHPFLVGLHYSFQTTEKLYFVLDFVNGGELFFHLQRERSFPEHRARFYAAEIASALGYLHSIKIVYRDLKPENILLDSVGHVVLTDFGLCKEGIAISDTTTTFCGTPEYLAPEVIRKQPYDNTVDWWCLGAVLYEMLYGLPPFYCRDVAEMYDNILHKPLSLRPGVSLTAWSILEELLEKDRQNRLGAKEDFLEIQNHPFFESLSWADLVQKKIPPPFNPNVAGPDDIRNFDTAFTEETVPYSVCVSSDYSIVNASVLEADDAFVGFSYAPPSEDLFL
UniProt Q14839, sequence (Q14839 whole entry): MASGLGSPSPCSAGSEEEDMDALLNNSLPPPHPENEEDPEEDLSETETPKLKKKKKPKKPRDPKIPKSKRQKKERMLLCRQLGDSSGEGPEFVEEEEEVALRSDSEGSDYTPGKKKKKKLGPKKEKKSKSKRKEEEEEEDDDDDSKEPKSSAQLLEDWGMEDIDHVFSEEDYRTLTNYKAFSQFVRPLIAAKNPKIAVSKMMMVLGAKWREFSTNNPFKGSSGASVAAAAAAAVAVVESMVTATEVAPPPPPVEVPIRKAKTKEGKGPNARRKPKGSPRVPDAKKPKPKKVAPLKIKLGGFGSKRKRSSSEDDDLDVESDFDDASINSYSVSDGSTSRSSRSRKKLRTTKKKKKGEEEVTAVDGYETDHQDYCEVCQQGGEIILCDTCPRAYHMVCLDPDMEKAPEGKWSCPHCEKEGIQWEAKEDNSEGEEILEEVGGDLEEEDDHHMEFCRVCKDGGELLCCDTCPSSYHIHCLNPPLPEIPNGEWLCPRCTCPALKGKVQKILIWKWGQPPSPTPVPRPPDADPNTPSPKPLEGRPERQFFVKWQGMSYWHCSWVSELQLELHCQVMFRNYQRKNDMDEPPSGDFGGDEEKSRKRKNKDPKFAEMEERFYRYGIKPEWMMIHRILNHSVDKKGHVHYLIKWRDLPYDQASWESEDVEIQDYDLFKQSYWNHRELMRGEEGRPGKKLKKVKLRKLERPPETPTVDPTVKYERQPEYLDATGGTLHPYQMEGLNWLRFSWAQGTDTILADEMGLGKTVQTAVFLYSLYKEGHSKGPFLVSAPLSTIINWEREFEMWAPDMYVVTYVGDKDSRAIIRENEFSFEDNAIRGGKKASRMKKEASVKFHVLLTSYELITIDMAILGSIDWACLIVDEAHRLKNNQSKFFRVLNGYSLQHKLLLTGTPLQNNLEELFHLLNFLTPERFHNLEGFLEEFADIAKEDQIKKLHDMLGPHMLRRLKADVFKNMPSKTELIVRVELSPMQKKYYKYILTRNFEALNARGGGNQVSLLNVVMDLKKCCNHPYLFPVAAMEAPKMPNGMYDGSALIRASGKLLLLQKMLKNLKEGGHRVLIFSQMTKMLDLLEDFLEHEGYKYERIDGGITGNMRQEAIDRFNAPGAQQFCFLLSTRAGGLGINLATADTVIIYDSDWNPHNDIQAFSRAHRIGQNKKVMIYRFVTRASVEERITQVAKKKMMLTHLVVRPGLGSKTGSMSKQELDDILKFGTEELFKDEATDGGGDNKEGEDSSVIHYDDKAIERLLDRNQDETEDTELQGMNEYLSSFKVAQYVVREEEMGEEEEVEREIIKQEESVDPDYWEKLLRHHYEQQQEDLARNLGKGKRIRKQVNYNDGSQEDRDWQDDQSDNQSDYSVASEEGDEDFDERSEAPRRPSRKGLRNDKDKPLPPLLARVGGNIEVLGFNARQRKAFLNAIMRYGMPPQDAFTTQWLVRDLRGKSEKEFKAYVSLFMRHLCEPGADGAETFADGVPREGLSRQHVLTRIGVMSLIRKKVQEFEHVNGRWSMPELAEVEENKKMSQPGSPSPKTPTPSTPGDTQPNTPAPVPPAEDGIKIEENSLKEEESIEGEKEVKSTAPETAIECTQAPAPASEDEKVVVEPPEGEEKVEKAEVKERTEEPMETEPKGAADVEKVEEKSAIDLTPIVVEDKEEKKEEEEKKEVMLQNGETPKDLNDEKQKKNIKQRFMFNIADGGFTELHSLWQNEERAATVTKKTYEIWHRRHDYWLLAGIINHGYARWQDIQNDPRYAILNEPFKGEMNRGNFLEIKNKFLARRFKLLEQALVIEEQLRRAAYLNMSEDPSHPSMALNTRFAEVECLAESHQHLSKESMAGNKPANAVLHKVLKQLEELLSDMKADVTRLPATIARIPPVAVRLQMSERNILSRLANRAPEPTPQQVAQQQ
UniProt Q14232, sequence (Q14232 whole entry): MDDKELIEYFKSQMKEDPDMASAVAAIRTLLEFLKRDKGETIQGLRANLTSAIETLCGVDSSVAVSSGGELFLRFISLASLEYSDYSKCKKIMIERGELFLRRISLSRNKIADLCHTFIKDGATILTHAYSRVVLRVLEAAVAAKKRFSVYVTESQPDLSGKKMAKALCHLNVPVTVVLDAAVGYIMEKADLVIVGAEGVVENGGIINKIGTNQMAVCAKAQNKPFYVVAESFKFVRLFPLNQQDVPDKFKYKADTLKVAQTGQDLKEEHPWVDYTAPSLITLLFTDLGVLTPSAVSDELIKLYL

| Target | log2 fold change |
| --- | --- |
| SRRM2 (peptide sequence: SLSYSPVER, peptide start residue: 2690) (UniProt Q9UQ35) | 0.244 |
| SGK3 (peptide sequence: FYAAEIASALGYLHSIK, peptide start residue: 265) (UniProt Q96BR1) | -1.54 |
| TOP2A (peptide sequence: GESDDFHMDFDSAVAPR, peptide start residue: 1493) (UniProt P11388) | -0.599 |
| MAP4K2 (peptide sequence: ALLTQLLDK, peptide start residue: 280) (UniProt Q12851) | -0.962 |
| RPS17 (peptide sequence: NKIAGYVTHLMK, peptide start residue: 48) (UniProt P08708) | 0.59 |
| PKN3 (peptide sequence: TTNWQALLAR, peptide start residue: 820) (UniProt Q6P5Z2) | -2.37 |
| VRK1 (peptide sequence: DILLQGLK, peptide start residue: 322) (UniProt Q99986) | -0.866 |
| OSBPL3 (peptide sequence: YWSTNAHEIEGTVFDR, peptide start residue: 727) (UniProt Q9H4L5) | -1.33 |
| RFESD (peptide sequence: EYSSVCVGREDDIK, peptide start residue: 14) (UniProt Q8TAC1) | 0.768 |
| PNPO (peptide sequence: SSQIGAVVSHQSSVIPDR, peptide start residue: 164) (UniProt Q9NVS9) | 1.66 |
| UniProt O00567 (peptide sequence: LIAHAGSLTNLAK, peptide start residue: 308) | 0.316 |
| CDK5 (peptide sequence: DLKPQNLLINR, peptide start residue: 126) (UniProt Q00535) | -3.41 |
| CCNL2 (peptide sequence: HSMEHVSMACVHLASK, peptide start residue: 118) (UniProt Q96S94) | -1.06 |
| UniProt Q96CW1 (peptide sequence: TFITQQGIK, peptide start residue: 131) | 0.558 |
| CHD4 (peptide sequence: SDSEGSDYTPGK, peptide start residue: 103) (UniProt Q14839) | 1.11 |
| UniProt Q6ICG6 (peptide sequence: KAAEPEVEVEVYRR, peptide start residue: 72) | -1.02 |
| MAST4 (peptide sequence: LTDFGLSK, peptide start residue: 209) (UniProt O15021) | -0.745 |
| SCRN3 (peptide sequence: IMLDNMR, peptide start residue: 369) (UniProt Q0VDG4) | 0.327 |
| UniProt P45985 (peptide sequence: DIKPSNILLDR, peptide start residue: 229) | 0.534 |

| Target | log2 fold change |
| --- | --- |
| UniProt P62269 (peptide sequence: KADIDLTKR, peptide start residue: 47) | 0.394 |
| LAMA5 (peptide sequence: TFQLDTAVDRPCAR, peptide start residue: 2918) (UniProt O15230) | 1.14 |
| SRRM1 (peptide sequence: KETESEAEDNLDDLEK, peptide start residue: 870) (UniProt Q8IYB3) | 1.54 |
| PARK7 (peptide sequence: VTVAGLAGKDPVQCSR, peptide start residue: 33) (UniProt Q99497) | 0.199 |
| PUS1 (peptide sequence: GYAPESVLER, peptide start residue: 307) (UniProt Q9Y606) | -0.403 |
| UniProt Q9NSY1 (peptide sequence: DGVNVVEEEIKK, peptide start residue: 212) | -4.3 |
| UniProt P60842 (peptide sequence: ATQALVLAPTR, peptide start residue: 100) | 0.334 |
| NQO1 (peptide sequence: SIPTDNQIK, peptide start residue: 263) (UniProt P15559) | 0.728 |
| UniProt Q13043 (peptide sequence: ATATQLLQHPFVR, peptide start residue: 270) | -3.53 |
| RAF1 (peptide sequence: IGDFGLATVK, peptide start residue: 445) (UniProt P04049) | 0.416 |
| RPS6KA2 (peptide sequence: ADPSQFELLK, peptide start residue: 63) (UniProt Q15349) | -1 |
| CAMKK1 (peptide sequence: DIKPSNLLLGDDGHVK, peptide start residue: 275) (UniProt Q8N5S9) | -3.71 |
| LIMK1 (peptide sequence: VNADPDYLPR, peptide start residue: 546) (UniProt P53667) | -1.05 |
| EIF2AK4 (peptide sequence: DLKPVNIFLDSDDHVK, peptide start residue: 848) (UniProt Q9P2K8) | -1.33 |
| UniProt Q9BUB5 (peptide sequence: GLPTPQVLQR, peptide start residue: 382) | 0.803 |
| HAT1 (peptide sequence: CNTNTAIELK, peptide start residue: 27) (UniProt O14929) | 0.602 |
| EIF3B (peptide sequence: PRPPTLLSQEQIK, peptide start residue: 706) (UniProt P55884) | 0.691 |
| EIF2B1 (peptide sequence: VAQTGQDLK, peptide start residue: 259) (UniProt Q14232) | 0.366 |
